SMILES strings stand for the structures. Values joined by “and” are separate entries in the source; they are usually repeats but may differ in a detail not shown here. Equal values may be shown once. The source holds several records for some structures; these can differ, active in one and inactive in another. Active and inactive are the calls of the source. The calls were made as follows: active = hit-call score of the fitted dose curve at least 0.9, where 1 is the maximum; inconclusive = response in the unintended direction; inactive = score below 0.9.

The test system of the assay is rat CYP2B1, gene 24300. The experiment in a line: NVS_ADME_rCYP2B1: NovaScreen (NVS) CYP450-related Enzyme Activity (ADME) Assay for rat CYP2B1 (AID 2283117). Here is the method:
NVS_ADME_rCYP2B1 is a biochemical, single-readout assay that uses extracted gene-proteins in a cell-free assay. Measurements were taken 0.75 hour after chemical dosing in a 96-well plate.NVS_ADME_rCYP2B1 is one of one assay component(s) measured or calculated from the NVS_ADME_rCYP2B1 assay. It is designed to make measurements of enzyme activity, a form of enzyme reporter, as detected with fluorescence intensity signals by Fluorescence technology.Data from the assay component NVS_ADME_rCYP2B1 was analyzed into 1 assay endpoint. This assay endpoint, NVS_ADME_rCYP2B1, was analyzed in the positive analysis fitting direction relative to Acetonitrile as the negative control and baseline of activity. Using a type of enzyme reporter, loss-of-signal activity can be used to understand changes in the enzymatic activity as they relate to the gene Cyp2b1. Furthermore, this assay endpoint can be referred to as a primary readout, because this assay has produced multiple assay endpoints where this one serves a enzymatic activity function. To generalize the intended target to other relatable targets, this assay endpoint is annotated to the cyp intended target family, where the subfamily is xenobiotic metabolism.
Binding assays used specific radioligands (tritiated, iodinated) with non-radioactive competitive displacement ligands in agonist or antagonist protocols (as indicated) and various reference compounds and inhibitors to titrate specific binding to receptors and transporters. Most enzyme assays (CYPs, kinases, phosphatases, proteases, HDACs) used recombinant protein and specific substrates (fluorescence mostly, some colorimetric and radioactive) and inhibitors, followed by a biochemical separation of substrate and product. All assays for the biochemical HTS were initially run in duplicate at a single concentration (10 uM for CYP450 assays and 25 uM for all others). Assay-chemical combinations meeting a pre-defined threshold (e.g., 30% inhibition and other criteria defined below) were then run in singleton concentration-response format with maximum concentration of 20 uM for CYPs and 50 uM for all others. Each assay was run with positive and negative controls, and concurrent controls on every plate. The follow-up (secondary) screen tested active chemical-pairs in concentration series, as well as a few additional assays not tested in the primary screen, some selected negative inactives, and several cases re-run in the concentration series for confirmatory purposes.
Take `N#CC(CCc1ccc(Cl)cc1)(Cn1cncn1)c1ccccc1` (centres undefined): the AC50 was 0.0692 µM (active).

For the compound `CCON=C(CC)C1=C(O)CC(c2c(C)cc(C)cc2C)CC1=O` (centres undefined), the result was inactive. Consider `OC(c1ccc(Cl)cc1)(c1cncnc1)c1ccccc1Cl` (centres undefined), for which the AC50 was 1.17 µM (active). The same measure, in the same setting: as for `O=C(Nc1ccccc1)Nc1ccnc(Cl)c1`, the figure is 6.41 µM (active); as for `CCOC(=O)CC(SP(=S)(OC)OC)C(=O)OCC` (centres undefined), 3.83 µM (active). In the case of `CCCCOC(=O)c1ccccc1C(=O)OCCCC`, the compound was called inactive and the AC50 is 2.31 µM (active). `CCNc1nc(Cl)nc(NC(C)C)n1`: the compound was classed as inactive. Take `CCOP(=S)(OCC)SCn1c(=O)oc2cc(Cl)ccc21`: the half-maximal activity concentration (AC50) was 0.708 µM (active). Same read-out and setting: to `CCCC1COC(Cn2cncn2)(c2ccc(Cl)cc2Cl)O1` (centres undefined) belongs 799 nM (active) and 409 nM (active); to `CC1COC(Cn2cncn2)(c2ccc(Oc3ccc(Cl)cc3)cc2Cl)O1` (centres undefined), 0.552 µM (active). Still for that read-out and setting: to `CCCN(CCC)c1c([N+](=O)[O-])cc(S(N)(=O)=O)cc1[N+](=O)[O-]` belongs 7.63 µM (active). `COc1ccc(C(c2ccc(OC)cc2)C(Cl)(Cl)Cl)cc1`: the call was inactive. `CN(C)C(=S)SSC(=S)N(C)C`: the half-maximal activity concentration (AC50) is 2.11 µM (active).

(Values after PubChem BioAssay (EPA / NIEHS).)
